Measured values from the supplement of paper PMC10338343.
± gives the standard deviation. In all, about 8,200 sequences were measured (“pre-steady-state target cleavage rate”: median about 0.024, highest 2% from about 1.3 on). What follows is part of a selection rich in the highest values, with near analogues and random picks from the rest.

System: MIWI (PIWIL1) piRISC loaded with L1MC piRNA (30 nt)
Test: pre-steady-state target cleavage rate (min^-1); MIWI and MILI are mouse PIWI proteins and EfPiwi is from a freshwater sponge; tags in brackets are library labels; higher = faster piRNA-guided slicing of the target
Details: guide: L1MC piRNA 5'p-UAACUAAAUACUAUGCAAGCUGUAGGUCCU
In short: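 A transcribed, DNA-blocked target RNA library […] was incubated at 33 °C for 0–8 or 0–960 min with 1 nM active affinity-purified piRISC carrying one synthetic guide, in HEPES–potassium acetate buffer with or without 500 nM GTSF1 partner protein. Uncleaved targets were then sequenced and normalised to depth and to weakly complementary targets. Data from three trials were pooled, with k3 capped at 0.0001 min^-1, and a burst-and-steady-state fit yielded the pre-steady-state cleavage rate.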

[1] = auxiliary factor: 500 nM mouse GTSF1
[2] = auxiliary factor: none (no GTSF1)
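Further: 1 nM active piRISC with 0.1 nM target library at 33 °C single turnover.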

Sequence | pre-steady-state target cleavage rate [1] | pre-steady-state target cleavage rate [2]
AGGAACCUACAGCUUGCAUAGUAUUUAGUUA | 1.23 ± 0.059 | 0.0809 ± 0.014
UCGACCAACAGCUUGGAUAGUAUUUAGUUA | 1.67 ± 0.045 | 0.0693 ± 0.011
AGGACCUACACGCUUGCAUAGUAUUUAGUUA | 1.1 ± 0.065 | 0.0703 ± 0.01
AGGACCUACAGCUUCAUAGUAUUUAGUUA | 1.11 ± 0.053 | 0.0309 ± 0.0073
UGGACCUACAGCUUGAUAGUAUUUAGUUA | 1.03 ± 0.096 | 0.0103 ± 0.003
UCCACCUACAGACUUGCAUAGUAUUUAGUUA | 0.606 ± 0.06 | 0.0272 ± 0.0043
UGGAACUACAGCUUGCAUAGUAUUUAGUUA | 1.09 ± 0.041 | 0.0698 ± 0.011
AGCGACCUACAGCUUGCAUAGUAUUUAGUUA | 1.37 ± 0.049 | 0.112 ± 0.019
UCCACCUACAGCUUGCAUAGUAAAAAGAAA | 0.102 ± 0.028 | –
AGGACCUACAUCUUGCAUAGUAUUUAGUUA | 1.39 ± 0.036 | 0.0767 ± 0.012
UGGACCUACAGCUUGCAUACUAAUUAGUUA | 0.154 ± 0.01 | 0.00958 ± 0.0024
UGGACCUACUGCUUGCAAAGUAUUUAGUUA | 1.23 ± 0.059 | 0.0383 ± 0.0078
UCCUGCAACAGCUAGCAUAGUAUUUAGUUA | 1.12 ± 0.047 | 0.0185 ± 0.004
AGGACCUACAGCUUGCAUAGUAUUUUAGUUA | 1.08 ± 0.058 | 0.056 ± 0.014
UGGACGUACAGCUUGCAUAGUAUUUAGUUA | 1.26 ± 0.051 | 0.0691 ± 0.012
UCCUGCUACAGCAUGCAUAGUAUUUAGUUA | 1.21 ± 0.086 | 0.0207 ± 0.0053
UCGACCUACCGCUUGCAUAGUAUUUAGUUA | 1.64 ± 0.069 | 0.0745 ± 0.015
AGCUGCUACAGCUUGCAUAGUAUUUAGUAA | 0.977 ± 0.11 | 0.0202 ± 0.0038
UCCUCCUACAGCUUGCAUAGUUUUUACAAA | 0.185 ± 0.029 | –
UCCUGGAUGUGCAUGCAUAGUAUUUAGUUA | 0.13 ± 0.014 | 0.00793 ± 0.0025

Sequence | pre-steady-state target cleavage rate [1] | pre-steady-state target cleavage rate [2]
AGGAGCUACACCUUGCAUAGUAUUUAGUUA | 1.36 ± 0.044 | 0.0609 ± 0.012
AGGACCUACAGCUUGCAUAGUAUUAGUUA | 0.385 ± 0.053 | 0.00372 ± 0.003
UGGGACCUACAGCUUGCAUAGUAUUUAGUUA | 1.11 ± 0.1 | 0.134 ± 0.033
UGGAGCUACAGCUUGCAUAGUAUUUUGUUA | 0.992 ± 0.05 | 0.0525 ± 0.0077
UCCUGGUACAGCCUUGCAUAGUAUUUAGUUA | 0.594 ± 0.049 | 0.0422 ± 0.0091
UCCUGGAUCAGCUUGCAUACUAUUUUCAAA | 0.00597 ± 0.0043 | –
UCCAGCUACAGCUUGCAUAGUUUUUAGUUA | 0.253 ± 0.026 | 0.0203 ± 0.0032
UGGACCUACAGCUUGUCAUAGUAUUUAGUUA | 0.706 ± 0.1 | 0.00373 ± 0.0033
UGGACCUACAGCUUGCUUAGUAUAUAGUUA | 0.842 ± 0.063 | 0.0175 ± 0.0052
UCCUGGUACUGCUUGGAUAGUAUUUAGUUA | 0.391 ± 0.078 | 0.0193 ± 0.0036
UCGAGCUACAGCUUGCAUAGUAUUUUGUUA | 1.06 ± 0.06 | 0.0528 ± 0.0088
AGGACCAACAGCUUGGAUAGUAUUUAGUUA | 1.41 ± 0.059 | 0.0681 ± 0.01
AGGACCUACAGCUUGCAUAGUAUUAUAGUUA | 1.05 ± 0.078 | 0.0707 ± 0.015
UCCUCCUACAGCUUGCAUAGUACUUUAGUUA | 0.588 ± 0.024 | 0.00867 ± 0.0017
AGGACGAUCAGCUUGCAUAGUAUUUAGAAA | 0.384 ± 0.061 | 0.0104 ± 0.0037
UCCACCUUCAGCUUGCAUAGUAUUUAGUUA | 0.933 ± 0.045 | 0.0531 ± 0.0087
AGGACCUACAGCUACGAUAGUAUUUAGUAA | 0.153 ± 0.045 | –
UCCUGGAUGUCGUUGCAUAGUAUUUAGUUUA | 0.022 ± 0.0057 | 0.00499 ± 0.003
UCUACCUACAGCUUGCAUAGUAUUUAGUUA | 1.4 ± 0.043 | 0.0731 ± 0.013
UCCUGCCUACAGCUUGCAUAGUAUUUAGUUA | 1.33 ± 0.091 | 0.0623 ± 0.014

Sequence | pre-steady-state target cleavage rate [1] | pre-steady-state target cleavage rate [2]
UCGACCUACAGCUUGCGUAGUAUUUAGUUA | 1.86 ± 0.066 | 0.0695 ± 0.018
AGGACCUACAGCUUGCAUAGUAUUUUGUUA | 0.949 ± 0.064 | 0.0718 ± 0.016
UCCACCUUCAGGUUGCAUAGUAUUUAGUUA | 0.817 ± 0.1 | 0.0279 ± 0.0047
UCGACCUACAGCUUCCAUAGUAAUUAGUUA | 0.0526 ± 0.017 | –
UCCAGCUACAGCUUGCUUAGUAUUUAGUUA | 0.78 ± 0.039 | 0.0235 ± 0.004
UCGACCUACAGCUUGCAUAGUAUUUAGUUA [g2:g28:cont:t1A] | 1.56 ± 0.056 | 0.0936 ± 0.017
UCCUCCUAGCAGCUUGCAUAGUAUUUAGUUA | 1.12 ± 0.046 | 0.0448 ± 0.0093
ACGACCUACAGCUUGCAUAGUAUUUAGAUA | 0.62 ± 0.044 | 0.0521 ± 0.011
UCCUCCUACAGGUUGCAAAGUAUUUAGUUA | 1.29 ± 0.06 | 0.0159 ± 0.0033
UCCUGGUACAGCUAGCAUAGUAAUUAGUUA | 0.379 ± 0.053 | 0.00998 ± 0.0037
UCCUGGAUGUCCUUGCAUAGUAUAUUAGUUA | 0.025 ± 0.0089 | –
AGGACCUACAGCUUGCAUAGUAUUUAGUA | 0.795 ± 0.042 | 0.0502 ± 0.014
UCCUGGAUGUGCUUGCUUAGUAUUUAGUAA | 0.0383 ± 0.008 | 0.0104 ± 0.0033
UCGACCUACAGCGUGCAUAGUAUUUAGUUA | 1.73 ± 0.072 | 0.0576 ± 0.0085
UCCUGCUACAGCUUCCAUAGAAUUUAGUUA | 0.0338 ± 0.013 | –
UCGAGCCUACAGCUUGCAUAGUAUUUAGUUA | 1.46 ± 0.074 | 0.0844 ± 0.016
UCGACCCACAGCUUGCAUAGUAUUUAGUUA | 1.19 ± 0.044 | 0.0644 ± 0.011
UCCUCCUACUGCUUGCUUAGUAUUUAGUUA | 1.06 ± 0.04 | 0.03 ± 0.0053
UCCUGCUAACAGCUUGCAUAGUAUUUAGUUA | 0.617 ± 0.052 | 0.0487 ± 0.0083
UCGACCUUGAGCUUGCAUAGUAUUUAGUUA | 0.789 ± 0.057 | 0.0478 ± 0.0086
